# Measurements reported in PubChem BioAssay AID743279 (National Center for Advancing Translational Sciences (NCATS), 2014).
# In all, about 360,000 compounds went through this assay and about 17,000 (4.7%) were called active. Inconclusive results (about 5%) are left out. The list comes from a sample in which actives are over-represented; it also holds similar structures and randomly drawn compounds. Unmarked numbers belong to inactive results. Rule as the data show it: active = activity change below about -50%; inconclusive = mostly about -30% to -49%; inactive = weaker than that.
# Assay: qHTS for Inhibitors of Inflammasome Signaling: IL-1-beta AlphaLISA Primary Screen
# Conditions: THP-1 LPS/ATP IL-1B secretion, 16 h; at 57.5 µM, stronger effect = lower value
# In short: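 THP-1 cells pretreated 1 hr with compounds (up to 57.5 uM final), then stimulated with LPS (250 ng/mL final) plus ATP (1.25 mM final); secreted IL-1B measured by AlphaLISA after 16 hr, decreased signal indicating inhibition.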
# % is scaled to controls: 0 for no effect and ±100 for the full control effect.
row,Compound,activity change
1,CC(=O)Nc1ccccc1C(=O)C(=O)Nc1ccc(F)cc1,6.97%
2,COc1ccc(C(=O)OCC(=O)NCCCc2ccccc2)cc1OC,19%
3,Cc1ccc(-c2c[n+](CC(=O)Nc3ccccc3)c3n2CCC3)cc1,-60.8% (active)
4,CCc1nc2c(OCCOc3ccccc3)cccn2c1N(C)C(=O)c1ccccc1F,-0.777%
5,CCN(CC)CC1(O)CCN(C(=O)c2ccc(Cl)c(Cl)c2)CC1,12.6%
6,O=S1(=O)C=C(SCCN2CCCC2)c2ccccc21,-84.4% (active)
7,CCOC(=O)COn1c(=O)c(-c2ccc(OCC)cc2)[n+]([O-])c2ccccc21,4.15%
8,COC(=O)N(NC(=O)C(O)(C(C)C)C(C)C)c1ccccc1,12.9%
9,CCCCCNC(=O)C1c2ccccc2Oc2ccccc21,-3.75%
10,O=C(NC(Cc1c[nH]c2ccccc12)C(=O)N/N=C/c1ccc(Br)cc1)c1cccs1 (centres undefined),-61.1% (active)
11,CCOC(=O)C1(CCOc2ccccc2)CCN(C(=O)c2cncs2)CC1,-28.5%
12,CCNC(=O)N(CC)C[C@H]1N[C@@](CC)(C(=O)OC)[C@H]2C(=O)N(Cc3ccccc3)C(=O)[C@@H]12,36%
13,Cc1cc(C(=O)N2CCCC2(C)C(=O)O)c(C)o1 (centres undefined),-11.9%
14,C[C@@H]1CN([C@H](C)CO)C(=O)c2cc(Br)cnc2O[C@@H]1CN(C)Cc1cncnc1,-0.234%
15,CCCCCCN1CCN(C2CN(Cc3cn(CCCCCC)nn3)S(=O)(=O)C2)CC1 (centres undefined),-17.7%
16,CC(C)c1ccc(/C=C/C(=O)NCCCN2CCOCC2)cc1,-1.14%
17,COC(C/C=C/C(=O)[C@@H](C)OCc1ccccc1)OC,-95.4% (active)
18,N=c1n(CCc2ccccc2)c2ccccc2n1Cc1ccccc1F,-81.4% (active)
19,COc1cc(C2c3cc4c(cc3C(O)C3COC(=O)C23)OCO4)cc(OC)c1OC (centres undefined),-3.2%
20,CN1CCN(c2nc(Nc3ccc(O)cc3)nc3ccccc23)CC1,-96.2% (active)

row,Compound,activity change
1,CCOC(=O)[C@]12CCCC=C1N(Cc1ccc(Cl)cc1Cl)C(=O)[C@H](CC(=O)N1CCCCC1)C2,-12.7%
2,Cc1nc(CN2CCN(C(=O)CCc3nnc(Cc4c[nH]c5ccccc45)o3)CC2)cs1,21.5%
3,COc1ccc(CC2c3cc(OC)c(OC)cc3CC[N+]2(C)CCC(=O)OCCCCCOC(=O)CC[N+]2(C)CCc3cc(OC)c(OC)cc3C2Cc2ccc(OC)c(OC)c2)cc1OC (centres undefined),-63.5% (active)
4,COC(=O)c1c(NC(=O)CN2C(=O)NC(CCc3ccccc3)C2=O)sc2c1CCCCC2 (centres undefined),-15.4%
5,NS(=O)(=O)c1ccc(CCNC(=O)CNC(=O)Cc2ccccc2)cc1,12.6%
6,O=C1CCC(C(=O)OCC(=O)Nc2ccc(OC(F)F)cc2)=NN1,-2.22%
7,CCOC(=O)[C@@H]1[C@H]2COc3ccc(Br)cc3[C@H]2N2C(=O)N(c3ccc(Cl)cc3)C(=O)[C@@]12C,8.14%
8,CCn1ccnc1CNC(=O)CC1C(=O)NCCN1Cc1ccc(F)cc1Cl (centres undefined),-0.584%
9,CCCCNCCS(=O)(=O)NCc1ccccc1,24.2%
10,O=C(CSC1=NCCS1)Nc1nc(-c2ccccc2)cs1,-4.52%
11,Cc1ccc2cccc([N+](=O)[O-])c2n1,15%
12,Oc1cccc(CCc2ccccn2)c1,-8.08%
13,O=C(c1ccccc1)N1CCN(c2cc(-c3ccccc3)nc3cc(-c4cccc(Cl)c4)nn23)CC1,15.2%
14,N#CCSc1ccccc1NC(=O)CN1C(=O)NC(CCc2ccccc2)C1=O (centres undefined),12.1%
15,COc1ccc(C(CNC(=O)COc2ccccc2OC)N2CCCCC2)cc1 (centres undefined),-6.28%
16,COc1ccc(C(=O)NCC[N+](C)(C)C)cc1,22.2%
17,COc1cc2ccc(C(C)=O)c(O)c2cc1OC,-10.2%
18,O=[N+]([O-])c1ccc(C=Nc2ccc(Cl)cc2Cl)s1,-106% (active)
19,COc1cc(/C=N/O)cc(Br)c1OS(=O)(=O)c1ccc(C)cc1,-4.12%
20,O=C(NCC(c1ccco1)N1CCc2ccccc21)c1cccc(F)c1 (centres undefined),-86.4% (active)

row,Compound,activity change
1,N#CCCC(C#N)(c1cccnc1)N1CCOCC1 (centres undefined),2.31%
2,CC(NC(=O)COc1cccnc1[N+](=O)[O-])c1ccc(Cl)cc1Cl (centres undefined),-26%
3,CCOC(=O)C(C)n1cnc2scc(-c3ccc(C)c(C)c3)c2c1=O (centres undefined),-7.25%
4,COc1ccc(NC(=O)C2Cc3c(-c4cccc(NC(C)=O)c4)ccnc3O2)cc1OC (centres undefined),-14.1%
5,N#Cc1ccc(OCC(=O)Nc2nc(-c3ccccn3)cs2)cc1,69.5%
6,CC(C)c1cc(Cn2c3ccccc3c(=O)n2C(C)Cn2cc(C3CC3)nn2)on1 (centres undefined),-6.05%
7,O=C(c1cc(Cl)cc(Cl)c1)N1CCC(=O)N(C(COCc2ccccc2)Cc2ccccc2)CC1 (centres undefined),-74.4% (active)
8,CCc1ccccc1NC(=O)CSc1nnc([C@@H](NC(=O)OC(C)(C)C)C(C)CC)o1 (some centres undefined),9.72%
9,Cc1nnc(N(Cc2ccco2)C(=O)c2ccno2)s1,-16.2%
10,CCNC(=O)C1(C)CCCN1C(=O)c1ccc(N(C)C)cc1 (centres undefined),15.5%
11,C=CCC[C@@H](Cc1ccc(F)cc1)C(=O)OC[C@@H](C)NC(=O)[C@H](CC=C)CC(=O)N(CCO)Cc1ccccc1,-24.1%
12,O=C(COc1ccc(Cl)cc1)N1CCN(c2cccc(C(F)(F)F)c2)CC1,-4.57%
13,O=c1c2c(nc3n1CCCCC3)sc1c(O)cccc12,24.7%
14,COC(=O)c1ccc(NC(=O)c2ccccc2NS(=O)(=O)c2ccccc2)cc1,-61.7% (active)
15,Cc1nc2c(OCc3ccc(Cl)cc3)cccn2c1N(C)Cc1cccs1,-66.3% (active)
16,Cc1ccc(S(=O)(=O)N(CCc2ccccc2)c2ccc3c(c2)C2CC3CCN2C(=O)OCc2ccccc2)cc1 (centres undefined),-16.8%
17,CSCC[C@H](NC(=O)NCCc1ccc(F)cc1)C(=O)O,3.5%
18,CCCc1cc(=O)[nH]c(SCC(=O)N2CCN(S(=O)(=O)c3ccc(C)cc3C)CC2)n1,0%
19,Cc1cccc(-n2c(=O)c3c(C)c(C)sc3n(CC(N)=O)c2=O)c1,16.6%
